Assay results taken from PubChem BioAssay.
Where “and” joins values, the source holds several entries; their conditions need not be identical. Identical values can stand only once. Inconclusive results are not listed. Calls of active or inactive are those of the source.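 How the source made its calls, unless noted: active means normalized viability below 100% at a tested concentration; inactive means the rest.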

Tests used:
[1] = ovarian cancer cell viability with rucaparib, profiling panel, oncology-focused library, rucaparib conditional (AID 1508598); conditions: patient-derived ovarian cancer cells, CellTiter-Glo viability, 144 h, stronger effect = lower value
[2] = growth inhibition of DIPG glioma cells, dose response, cell-based, SU-DIPG-XVII, MIPE5.0, CellTiter-Glo, qHTS (AID 1347060; cut-off not given, nearly all actives have AC50 up to about 26 µM;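 on AC50: cells exposed to compound for 48 hours before viability readout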); conditions: SU-DIPG-XVII viability, CellTiter-Glo ATP luminescence
[3] = growth inhibition of DIPG glioma cells, dose response, cell-based, JHH-DIPG-1, MIPE4.0, CellTiter-Glo, qHTS (AID 1347062; cut-off not given, nearly all actives have AC50 up to about 27 µM;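 on AC50: cells exposed to compound for two days before readout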); conditions: JHH-DIPG-1 viability, CellTiter-Glo ATP luminescence
[4] = growth inhibition of DIPG glioma cells, dose response, cell-based, SU-DIPG-IV, MIPE4.0, CellTiter-Glo, qHTS (AID 1347063; cut-off not given, nearly all actives have AC50 up to about 30 µM;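 further: compound exposure lasted 48 hours before the viability readout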); conditions: SU-DIPG-IV viability, CellTiter-Glo ATP luminescence
[5] = growth inhibition of DIPG glioma cells, dose response, cell-based, SU-DIPG-XIII, MIPE5.0, CellTiter-Glo, qHTS (AID 1347064; cut-off not given, nearly all actives have AC50 up to about 23 µM;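 on AC50: cells exposed to compound for 48 hours before the viability read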); conditions: SU-DIPG-XIII viability, CellTiter-Glo ATP luminescence
[6] = viability loss in pontine glioma line – cell-based, SU-DIPG-XXV, MIPE5.0, CellTiter-Glo, qHTS, dose response (AID 1347065; cut-off not given, nearly all actives have AC50 up to about 26 µM;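 further: cells exposed to compound for 48 hours before ATP readout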); conditions: CellTiter-Glo ATP luminescence
[7] = SU-DIPG-VI glioma cell viability, MIPE4.0 library, CellTiter-Glo luminescence, qHTS (AID 1347066; cut-off not given, nearly all actives have AC50 up to about 30 µM;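 further: cells exposed to compound for 48 hours before readout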); conditions: CellTiter-Glo ATP luminescence
[8] = JHH-DIPG-1 glioma cell viability, MIPE5.0 library, CellTiter-Glo luminescence, qHTS (AID 1347067; cut-off not given, nearly all actives have AC50 up to about 26 µM;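 further: cells exposed to compound for 48 hours before readout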); conditions: JHH-DIPG-1 glioma viability, CellTiter-Glo ATP luminescence
[9] = SU-DIPG-XXV glioma cell viability, MIPE5.0 library, qHTS (AID 1347068; cut-off not given, nearly all actives have IC50 up to about 30 µM;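 on IC50: cells exposed to compound for 48 hours before viability readout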)
[10] = sensitizers of A549 cells to miR-34 induction, primary screen, imaging, A549 dox-inducible miR-34, nuclei and caspase counts (AID 1347080;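 active means compounds whose cell count with miR-34 switched on is under 0.7 times the count with it off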); conditions: A549 miR-34 inducible, Hoechst nuclei count, 48 h
[11] = modifiers of HSF1 nuclear foci, imaging, Selleck Cancer Library (AID 1347162; in the data active means plate-normalised HSF1 focus index below about 0.46); conditions: human cells, at 10 µM; SSMD: measured here: HSF1 foci SSMD mean; cell count: measured here: cell number; plate-normalised HSF1 focus index: stronger effect = lower value
[12] = survival rescue of mitochondrial mutant cells in low glucose, primary screen, MELAS cybrids, Rieske KO mouse fibroblasts, CellTiter-Glo (AID 1508586;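 active means mean z-score across replicates of 1.96 or higher in either the MELAS or the Rieske mutant cell line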;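 further: z relative to plate mean and SD of compound and empty wells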)
[13] = at 0.313 µM, OCI-P5x cells, without rucaparib
[14] = at 1.25 µM, OCI-C5x cells, with rucaparib 10 µM, 100% = cells with rucaparib alone
[15] = at 1.25 µM, OCI-C5x cells, without rucaparib
[16] = at 1.25 µM, OCI-P5x cells, with rucaparib 20 µM, 100% = cells with rucaparib alone
[17] = at 1.25 µM, OCI-P5x cells, without rucaparib
[18] = at 5 µM, OCI-C5x cells, with rucaparib 10 µM, 100% = cells with rucaparib alone
[19] = at 5 µM, OCI-C5x cells, without rucaparib
[20] = at 5 µM, OCI-P5x cells, with rucaparib 20 µM, 100% = cells with rucaparib alone
[21] = at 5 µM, OCI-P5x cells, without rucaparib
[22] = at 0.000305 µM, OCI-C5x cells, with rucaparib 10 µM, 100% = cells with rucaparib alone
[23] = at 0.000305 µM, OCI-C5x cells, without rucaparib
[24] = at 0.000305 µM, OCI-P5x cells, with rucaparib 20 µM, 100% = cells with rucaparib alone
[25] = at 0.000305 µM, OCI-P5x cells, without rucaparib
[26] = at 0.00122 µM, OCI-C5x cells, with rucaparib 10 µM, 100% = cells with rucaparib alone
[27] = at 0.00122 µM, OCI-C5x cells, without rucaparib
[28] = at 0.00122 µM, OCI-P5x cells, with rucaparib 20 µM, 100% = cells with rucaparib alone
[29] = at 0.00122 µM, OCI-P5x cells, without rucaparib
[30] = at 0.00488 µM, OCI-C5x cells, with rucaparib 10 µM, 100% = cells with rucaparib alone
[31] = at 0.00488 µM, OCI-C5x cells, without rucaparib
[32] = at 0.00488 µM, OCI-P5x cells, with rucaparib 20 µM, 100% = cells with rucaparib alone
[33] = at 0.00488 µM, OCI-P5x cells, without rucaparib
[34] = at 0.0195 µM, OCI-C5x cells, with rucaparib 10 µM, 100% = cells with rucaparib alone
[35] = at 0.0195 µM, OCI-C5x cells, without rucaparib
[36] = at 0.0195 µM, OCI-P5x cells, with rucaparib 20 µM, 100% = cells with rucaparib alone
[37] = at 0.0195 µM, OCI-P5x cells, without rucaparib
[38] = at 0.0781 µM, OCI-C5x cells, with rucaparib 10 µM, 100% = cells with rucaparib alone
[39] = at 0.0781 µM, OCI-C5x cells, without rucaparib
[40] = at 0.0781 µM, OCI-P5x cells, with rucaparib 20 µM, 100% = cells with rucaparib alone
[41] = at 0.0781 µM, OCI-P5x cells, without rucaparib
[42] = at 0.313 µM, OCI-C5x cells, with rucaparib 10 µM, 100% = cells with rucaparib alone
[43] = at 0.313 µM, OCI-C5x cells, without rucaparib
[44] = at 0.313 µM, OCI-P5x cells, with rucaparib 20 µM, 100% = cells with rucaparib alone
[45] = stronger effect = lower value, cell number ratio, induced over uninduced
[46] = measured here: relative caspase fold change +Dox/-Dox
[47] = measured here: total cells with miR-34 induction, stronger effect = lower value
[48] = measured here: total cells without miR-34 induction
[49] = MELAS cybrid survival, CellTiter-Glo 48 h, stronger effect = higher value
[50] = Rieske KO mouse fibroblast survival, CellTiter-Glo 72 h

COc1cc(OC)c(/C=C/S(=O)(=O)Cc2ccc(OC)c(NCC(=O)O)c2)c(OC)c1
active: viability [1, 13] 20.6% | viability [1, 14] 37.8% | viability [1, 15] 32.9% | viability [1, 16] 54.9% | viability [1, 17] 14.5% | viability [1, 18] 36.1% | viability [1, 19] 29% | viability [1, 20] 52% | viability [1, 21] 12.1%

C=CC(=O)Nc1cc2c(Nc3ccc(F)c(Cl)c3)ncnc2cc1C#CC(C)(C)N1CCN(C)CC1
active: AC50 [2] 2.95 µM | AC50 [3] 5.26 µM | AC50 [4] 1.87 µM | AC50 [5] 4.68 µM | AC50 [6] 5.9 µM | AC50 [7] 5.9 µM | AC50 [8] 4.17 µM | IC50 [9] 7.42 µM

CN1CCCN(C(=O)c2cccc(-c3ccc(/C=C4/C(=O)Nc5ccc(Cl)cc54)o3)c2)CC1
active: AC50 [2] 8.33 µM | AC50 [3] 20.9 µM | AC50 [4] 9.35 µM | AC50 [5] 7.42 µM | AC50 [6] 10.5 µM | AC50 [7] 10.5 µM | AC50 [8] 2.35 µM | IC50 [9] 29.5 µM | viability [1, 23] 96.5% | viability [1, 30] 99.3% | viability [1, 34] 90.6% | viability [1, 35] 99.3% | viability [1, 36] 97.1% | viability [1, 44] 100% | viability [1, 13] 94.8% | viability [1, 14] 98% | viability [1, 15] 96.2% | viability [1, 16] 95.1% | viability [1, 17] 93.4% | viability [1, 18] 2.49% | viability [1, 19] 2.79% | viability [1, 20] 1.66% | viability [1, 21] 1.82%
inactive: viability [1, 22] 101% | viability [1, 24] 105% | viability [1, 25] 105% | viability [1, 26] 103% | viability [1, 27] 102% | viability [1, 28] 107% | viability [1, 29] 103% | viability [1, 31] 104% | viability [1, 32] 106% | viability [1, 33] 106% | viability [1, 37] 103% | viability [1, 38] 108% | viability [1, 39] 107% | viability [1, 40] 109% | viability [1, 41] 102% | viability [1, 42] 105% | viability [1, 43] 111%

O=C(O)C1=CO[C@@H](O[C@@H]2O[C@H](CO)[C@@H](O)[C@H](O)[C@H]2O)[C@@H]2C(CO)=CC[C@H]12
inactive: outcome [2] | outcome [3] | outcome [4] | outcome [5] | outcome [7] | outcome [8] | outcome [9]

CC(C)(C)c1cnc(CSc2cnc(NC(=O)C3CCNCC3)s2)o1
active: AC50 [2] 0.118 µM | AC50 [3] 0.166 µM | AC50 [4] 0.264 µM | AC50 [5] 0.833 µM | AC50 [6] 0.742 µM | AC50 [8] 1.18 µM | IC50 [9] 0.934 µM | viability [1, 30] 100% | viability [1, 35] 98.5% | viability [1, 39] 100% | viability [1, 42] 94.4% | viability [1, 43] 97% | viability [1, 44] 95.6% | viability [1, 13] 85.8% | viability [1, 14] 9.76% | viability [1, 15] 9.99% | viability [1, 16] 22.5% | viability [1, 17] 14% | viability [1, 18] 12% | viability [1, 19] 10.8% | viability [1, 20] 20.3% | viability [1, 21] 11%
0.418: SSMD [11]
-1.89: z-score [12, 50]
1520: cell count [10, 48]
inactive: fold change [10, 45] 0.966 | plate-normalised HSF1 focus index [11] 1.03 | z-score [12, 49] 0.429 | viability [1, 22] 114% | viability [1, 23] 105% | viability [1, 24] 112% | viability [1, 25] 111% | viability [1, 26] 108% | viability [1, 27] 104% | viability [1, 28] 103% | viability [1, 29] 106% | viability [1, 31] 103% | viability [1, 32] 110% | viability [1, 33] 104% | viability [1, 34] 108% | viability [1, 36] 105% | viability [1, 37] 110% | viability [1, 38] 108% | viability [1, 40] 101% | viability [1, 41] 104%
1470: cell count [10, 47]
1.56: fold change [10, 46]
7130: cell count [11]

CCN1CCN(c2ccc(Nc3cc(N(C)C(=O)Nc4c(Cl)c(OC)cc(OC)c4Cl)ncn3)cc2)CC1
active: AC50 [2] 0.235 µM | AC50 [3] 23.5 µM | AC50 [4] 33.2 µM | AC50 [5] 0.332 µM | AC50 [6] 0.209 µM | AC50 [8] 8.33 µM

COc1cc2nccc(Oc3ccc(NC(=O)C4(C(=O)Nc5ccc(F)cc5)CC4)cc3)c2cc1OC
active: AC50 [2] 13.2 µM | AC50 [3] 2.35 µM | AC50 [4] 4.69 µM | AC50 [5] 16.6 µM | AC50 [6] 7.42 µM | AC50 [8] 11.8 µM | IC50 [9] 8.33 µM | viability [1, 24] 85.5% | viability [1, 25] 68.9% | viability [1, 28] 59.2% | viability [1, 29] 22.8% | viability [1, 32] 94.7% | viability [1, 33] 99.9% | viability [1, 36] 94.3% | viability [1, 40] 93.1% | viability [1, 44] 87.8% | viability [1, 13] 94.8% | viability [1, 16] 84.5% | viability [1, 17] 91.5% | viability [1, 20] 74.7% | viability [1, 21] 85.4%
inactive: fold change [10, 45] 1.18 and 1.06 | z-score [12, 49] -0.475 and -0.436 | viability [1, 22] 114% | viability [1, 23] 126% | viability [1, 26] 115% | viability [1, 27] 119% | viability [1, 30] 110% | viability [1, 31] 114% | viability [1, 34] 118% | viability [1, 35] 122% | viability [1, 37] 101% | viability [1, 38] 127% | viability [1, 39] 115% | viability [1, 41] 101% | viability [1, 42] 130% | viability [1, 43] 129% | viability [1, 14] 147% | viability [1, 15] 133% | viability [1, 18] 146% | viability [1, 19] 133%
1810 and 3700: cell count [10, 47]
0.894 and 0.677: fold change [10, 46]
1.25 and 1.04: z-score [12, 50]
1540 and 3490: cell count [10, 48]
